Assay results published in PubChem BioAssay AID1159580 (chemical genetic matrix, 2015).
The whole screen tested about 5,500 compounds, of which about 2,000 (36%) were called active. Inconclusive results (about 18%) are left out. No stated cut-off is given here; in the data, active means normalized growth mostly below about 0.91 (no sharp cut-off); inconclusive means no clear call, values can overlap the other calls; inactive means mostly above about 0.92. The list shows a part of the results.

Assay: chemical genetic growth profiling, strain panel (AID 1159580);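 further: tested at 20 µM; growth read once vehicle control cultures reached saturation at 30 °C; 1 = growth at the plate median or of vehicle wells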
Details: growth OD

Measured: normalized growth

Nc1ccc(S(=O)(=O)Nc2ncccn2)cc1
inactive: S. cerevisiae deletion strains, locus YJR066W, strain TOR1, stronger effect = lower value 0.92 | S. cerevisiae deletion strains, locus YJR075W, strain HOC1, stronger effect = lower value 0.992 | S. cerevisiae deletion strains, locus YKL009W, strain mrt4, stronger effect = lower value 1.01 | S. cerevisiae deletion strains, locus YKL068W, stronger effect = lower value 0.989 | S. cerevisiae deletion strains, locus YKL085W, strain MDH1 (second series), stronger effect = lower value 0.996 | S. cerevisiae deletion strains, locus YKL085W, strain MDH1, stronger effect = lower value 0.996 | S. cerevisiae deletion strains, locus YKL160W, strain elf1, stronger effect = lower value 1.01 | S. cerevisiae deletion strains, locus YKL190W, strain CNB1, stronger effect = lower value 0.989 | S. cerevisiae deletion strains, locus YKR001C, strain vps1, stronger effect = lower value 1 | S. cerevisiae deletion strains, locus YKR026C, strain gcn3, stronger effect = lower value 0.966 | S. cerevisiae deletion strains, locus YKR091W, strain srl3, stronger effect = lower value 0.978 | S. cerevisiae deletion strains, locus YLL001W, strain dnm1, stronger effect = lower value 0.977 | S. cerevisiae deletion strains, locus YLL026W, stronger effect = lower value 0.999 | S. cerevisiae deletion strains, locus YLL041C, strain sdh2, stronger effect = lower value 0.997 | S. cerevisiae deletion strains, locus YLR027C, strain aat2, stronger effect = lower value 0.983 | S. cerevisiae deletion strains, locus YLR039C, strain RIC1, stronger effect = lower value 0.999 | S. cerevisiae deletion strains, locus YLR058C, strain SHM2, stronger effect = lower value 0.976 | S. cerevisiae deletion strains, locus YLR102C, strain apc9, stronger effect = lower value 0.993 | S. cerevisiae deletion strains, locus YLR113W, strain HOG1, stronger effect = lower value 0.973 | S. cerevisiae deletion strains, locus YLR221C, strain rsa3, stronger effect = lower value 0.968 | S. cerevisiae deletion strains, locus YLR258W, strain gsy2, stronger effect = lower value 0.98 | S. cerevisiae deletion strains, locus YLR262C, strain YPT6 (second series), stronger effect = lower value 0.981 | S. cerevisiae deletion strains, locus YLR262C, strain YPT6, stronger effect = lower value 0.974 | S. cerevisiae deletion strains, locus YLR268W, strain sec22, stronger effect = lower value 1.05 | S. cerevisiae deletion strains, locus YLR320W, strain mms22, stronger effect = lower value 0.982 | S. cerevisiae deletion strains, locus YLR330W, strain CHS5, stronger effect = lower value 0.994 | S. cerevisiae deletion strains, locus YLR342W, strain FKS1 (second series), stronger effect = lower value 1.01 | S. cerevisiae deletion strains, locus YLR342W, strain FKS1, stronger effect = lower value 0.992 | S. cerevisiae deletion strains, locus YLR357W, strain rsc2, stronger effect = lower value 0.939 | S. cerevisiae deletion strains, locus YLR370C, strain arc18, stronger effect = lower value 0.982 | S. cerevisiae deletion strains, locus YLR384C, strain iki3, stronger effect = lower value 0.994 | S. cerevisiae deletion strains, locus YLR418C, strain cdc73, stronger effect = lower value 0.997 | S. cerevisiae deletion strains, locus YML016C, strain PPZ1, stronger effect = lower value 0.988 | S. cerevisiae deletion strains, locus YML032C, strain rad52, stronger effect = lower value 1.01 | S. cerevisiae deletion strains, locus YML120C, strain ndi1, stronger effect = lower value 0.969 | S. cerevisiae deletion strains, locus YML124C, strain tub3, stronger effect = lower value 1 | S. cerevisiae deletion strains, locus YMR058W, strain fet3, stronger effect = lower value 1.01 | S. cerevisiae deletion strains, locus YMR078C, strain ctf18, stronger effect = lower value 0.985 | S. cerevisiae deletion strains, locus YMR125W, strain sto1, stronger effect = lower value 0.955 | S. cerevisiae deletion strains, locus YMR129W, stronger effect = lower value 0.983 | S. cerevisiae deletion strains, locus YMR205C, strain PFK2, stronger effect = lower value 0.985 | S. cerevisiae deletion strains, locus YMR223W, strain ubp8, stronger effect = lower value 0.976 | S. cerevisiae deletion strains, locus YMR231W, strain pep5, stronger effect = lower value 0.979 | S. cerevisiae deletion strains, locus YMR307W, strain GAS1, stronger effect = lower value 1 | S. cerevisiae deletion strains, locus YNL067W, strain RPL9B, stronger effect = lower value 0.99 | S. cerevisiae deletion strains, locus YNL071W, strain lat1, stronger effect = lower value 0.969 | S. cerevisiae deletion strains, locus YNL153C, strain GIM3, stronger effect = lower value 0.987 | S. cerevisiae deletion strains, locus YNL183C, strain NPR1, stronger effect = lower value 0.942 | S. cerevisiae deletion strains, locus YNL209W, strain ssb2, stronger effect = lower value 0.967 | S. cerevisiae deletion strains, locus YNL233W, strain BNI4, stronger effect = lower value 0.994 | S. cerevisiae deletion strains, locus YNL248C, strain rpa49, stronger effect = lower value 0.974 | S. cerevisiae deletion strains, locus YNL250W, strain rad50, stronger effect = lower value 1 | S. cerevisiae deletion strains, locus YNL271C, strain bni1, stronger effect = lower value 0.998 | S. cerevisiae deletion strains, locus YNL298W, strain CLA4, stronger effect = lower value 1 | S. cerevisiae deletion strains, locus YNL307C, strain MCK1, stronger effect = lower value 1 | S. cerevisiae deletion strains, locus YNL322C, strain KRE1 (second series), stronger effect = lower value 0.959 | S. cerevisiae deletion strains, locus YNR049C, strain mso1, stronger effect = lower value 0.98 | S. cerevisiae deletion strains, locus YNR052C, strain pop2, stronger effect = lower value 0.995 | S. cerevisiae deletion strains, locus YOL006C, strain TOP1, stronger effect = lower value 0.968 | S. cerevisiae deletion strains, locus YOL012C, strain htz1 1.31 | S. cerevisiae deletion strains, locus YOL147C, strain pex11, stronger effect = lower value 1 | S. cerevisiae deletion strains, locus YOR001W, strain rrp6, stronger effect = lower value 0.948 | S. cerevisiae deletion strains, locus YOR061W, strain CKA2, stronger effect = lower value 0.968 | S. cerevisiae deletion strains, locus YOR069W, strain VPS5, stronger effect = lower value 1 | S. cerevisiae deletion strains, locus YOR070C, strain gyp1, stronger effect = lower value 0.991 | S. cerevisiae deletion strains, locus YOR080W, strain dia2, stronger effect = lower value 0.972 | S. cerevisiae deletion strains, locus YOR083W, strain WHI5, stronger effect = lower value 0.964 | S. cerevisiae deletion strains, locus YOR106W, strain vam3, stronger effect = lower value 0.981 | S. cerevisiae deletion strains, locus YOR136W, strain idh2, stronger effect = lower value 0.983 | S. cerevisiae deletion strains, locus YOR144C, strain elg1, stronger effect = lower value 0.996 | S. cerevisiae deletion strains, locus YOR184W, strain ser1, stronger effect = lower value 0.994 | S. cerevisiae deletion strains, locus YOR231W, strain MKK1, stronger effect = lower value 0.978 | S. cerevisiae deletion strains, locus YOR265W, strain rbl2, stronger effect = lower value 1.02 | S. cerevisiae deletion strains, locus YOR270C, strain vph1, stronger effect = lower value 0.919 | S. cerevisiae deletion strains, locus YOR290C, strain snf2, stronger effect = lower value 0.974 | S. cerevisiae deletion strains, locus YOR316C, strain cot1, stronger effect = lower value 0.984 | S. cerevisiae deletion strains, locus YPL051W, strain arl3, stronger effect = lower value 1.01 | S. cerevisiae deletion strains, locus YPL055C, strain LGE1, stronger effect = lower value 0.939 | S. cerevisiae deletion strains, locus YPL078C, strain atp4, stronger effect = lower value 0.992 | S. cerevisiae deletion strains, locus YPL106C, strain sse1, stronger effect = lower value 0.983 | S. cerevisiae deletion strains, locus YPL240C, strain hsp82, stronger effect = lower value 0.99 | S. cerevisiae deletion strains, locus YPL241C, strain CIN2, stronger effect = lower value 0.996 | S. cerevisiae deletion strains, locus YPL256C, strain CLN2, stronger effect = lower value 0.968 | S. cerevisiae deletion strains, locus YPR119W, strain clb2, stronger effect = lower value 0.983 | S. cerevisiae deletion strains, locus YPR141C, strain kar3, stronger effect = lower value 0.983 | S. cerevisiae deletion strains, locus YPR163C, strain tif3, stronger effect = lower value 1 | S. cerevisiae deletion strains, locus YPR167C, strain met16, stronger effect = lower value 0.989 | S. cerevisiae deletion strains, strain wtn01, stronger effect = lower value 1.01 | S. cerevisiae strains, strain wild type, stronger effect = lower value 0.988
